Results from PubChem BioAssay (NCI).
About 79,000 compounds went through this panel and 15% of them were active in at least one assay; those are over-represented in the sample as a whole. Unmarked numbers belong to inactive results. Activity calls are given as the source filed them. No stated cut-off is given here; in the data, active means growth inhibition above about 70%; inactive means the rest.

Key:
[1] = NCI Yeast Anticancer Drug Screen. Data for the rad50 strain (AID 155);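 further: 0% = growth of vehicle-only cultures of the same strain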; conditions: S. cerevisiae rad50 strain growth inhibition; at 50.0 µM; active compounds read high
Procedure, shortened: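 Growth of the mutant yeast was measured after compound exposure and referenced to vehicle-treated cultures.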

[2] = NCI Yeast Anticancer Drug Screen. Data for the mec2-1 strain (AID 157); conditions: S. cerevisiae mec2-1 strain, at 50.0 µM, active compounds read high
Procedure, shortened: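 Each compound was tested on mec2-1 yeast, a strain altered in DNA damage repair or cell cycle control. Growth inhibition is reported relative to vehicle.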

[3] = NCI Yeast Anticancer Drug Screen. Data for the sgs1 mgt1 strain (AID 161);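 further: 0% = growth of cultures given vehicle only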; conditions: S. cerevisiae sgs1 mgt1 strain, at 50.0 µM, active compounds read high
Procedure, shortened: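 Genetically altered yeast, compound exposure, growth inhibition relative to vehicle.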

[4] = NCI Yeast Anticancer Drug Screen. Data for the cln2 rad14 strain (AID 165);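 further: 0% = growth equal to vehicle treated cultures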; conditions: S. cerevisiae cln2 rad14 strain, at 50.0 µM, active compounds read high
Procedure, shortened: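 Test compounds were added to cln2 rad14 yeast cultures; inhibition of growth was then determined by comparison with vehicle treatment.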

[5] = NCI Yeast Anticancer Drug Screen. Data for the bub3 strain (AID 167); conditions: S. cerevisiae bub3 mutant strain, at 50.0 µM, active compounds read high
Procedure, shortened: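 Whole-cell yeast assay. The mutant strain was incubated with compounds, and growth inhibition was determined by comparison with vehicle-treated cells.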

[6] = NCI Yeast Anticancer Drug Screen. Data for the mlh1 rad18 strain (AID 175); conditions: S. cerevisiae mlh1 rad18 strain growth inhibition; at 50.0 µM; active compounds read high
Procedure, shortened: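 Inhibition values reflect reduced growth of mutant yeast versus vehicle-treated controls following compound exposure; the mutations affect DNA damage repair.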

Compound	growth inhibition [1]	growth inhibition [2]	growth inhibition [3]	growth inhibition [4]	growth inhibition [5]	growth inhibition [6]
S=P(NCc1cccc(CNP(=S)(N2CC2)N2CC2)c1)(N1CC1)N1CC1	24.4%	-0.2%	16.2%	7.8%	-1.6%	9.4%
NC(=O)CCC(N)C(=O)O.[Cl-].[Cl-].[Cl-].[Cl-].[Pt+2] (centres undefined)	-1.4%	-3.35%	-9.1%	23.9%	8.1%	13%
c1ccc2c(C3NCCc4[nH]cnc43)cccc2c1 (centres undefined)	3.7%	1.85%	-9.45%	-18.3%	-32%	4.65%
O=C(N/N=C/c1cc(Cl)cc(Cl)c1[O-])c1ccccc1O.O=C(N/N=C/c1cc(Cl)cc(Cl)c1[O-])c1ccccc1O.[Ni+2]	-8.75%	-15.8%	-14.8%	-41.2%	6.9%	-17.1%
CCCc1c(C#N)c(S)[nH]c(=S)c1C#N	33.4%	20.4%	13.6%	-5.65%	4.55%	16.2%
COS(=O)(=O)c1ccc(C)cc1	24.2%	-1.85%	-8.2%	12.7%	-7.7%	-3.75%
[Cl][Co][Br].[NH-]CC[NH-].[NH-]CC[NH-]	-12.7%	3.95%	13.9%	-42.1%	36.4%	21.2%
NC(Cc1cccc(NP(=S)(NCCO)N2CC2)c1)C(=O)O (centres undefined)	-4.95%	15.1%	12.8%	-10.9%	13.1%	4.35%
O=NC1C(=O)NC(=O)NC1=O	1.75%	-5.85%	3.45%	14.7%	11.7%	-3.65%
CC(=O)Nc1ccc2c(c1)C(=O)c1cc(NC(C)=O)ccc1-2	24.4%	-10.1%	-13.6%	1.55%	-2.75%	-7.5%
O=C/C=C/c1ccccc1.[Fe+2].[c-]1[c-][c-][cH-][c-]1.[c-]1[c-][c-][cH-][c-]1	4.65%	-48.2%	1.65%	7.85%	11.4%	0.4%
CC1=NCCc2c1[nH]c1cc(O)ccc21	6.65%	-28.1%	-12.6%	-3.85%	-15.6%	4%
O=C1OC(Br)c2ccccc21 (centres undefined)	-11.4%	-27.7%	-8%	7%	-20.1%	-7.65%
COC(=O)CCP(CCC(=O)OC)c1ccccc1	-3.9%	-11%	-7.15%	-10.7%	-4.85%	1.1%
O=Cc1ccccc1O.[Nd]	-0.65%	-33.6%	17.2%	6.65%	3.9%	6.6%
COc1cc2c(cc1OC)C13CCN4CC5CCOC6CC(=O)N2C1C6C5CC43 (centres undefined)	8.6%	6.35%	21.6%	10.2%	-7.5%	-72.3%
C[Si](C)(C)CS(=O)[O-].[C-]#[O+].[C-]#[O+].[Fe+6].[c-]1[c-][c-][cH-][c-]1	0.1%	8.8%	20.7%	-12.2%	-3.85%	6.65%
c1ccc(OP(Oc2ccccc2)(c2ccccc2)(c2ccccc2)c2ccccc2)cc1	6.05%	6.6%	13.4%	-16.4%	-5.1%	-42.6%
O=C(OC12CCN(CC1)CC2)c1ccccc1	-7.55%	8.6%	4.25%	-50.2%	8.15%	0.5%
COc1ccc(C2=CCN(c3ccc(C)cc3)P(=O)(N(CCCl)CCCl)O2)cc1 (centres undefined)	46.8%	74% (active)	68.9%	81.1% (active)	90.8% (active)	77.4% (active)

Compound	growth inhibition [1]	growth inhibition [2]	growth inhibition [3]	growth inhibition [4]	growth inhibition [5]	growth inhibition [6]
CC[N+](CC)(CC)CC#CC[N+](CC)(CC)CC	5.65%	5%	14.3%	1.45%	12.8%	6.1%
COC1OOC(OC)c2ccccc2-c2ccccc21 (centres undefined)	-15.3%	-9.7%	4.1%	-14.1%	15.5%	4.15%
COc1ccc2c(c1O)[C@@]13CCCC=C1[C@@H](C2)[N+](C)(C)CC3	22.4%	13.7%	-19.9%	15.8%	-1.35%	-29.6%
C1CCC(N([P-]P([P-]N(C2CCCCC2)C2CCCCC2)N(C2CCCCC2)C2CCCCC2)C2CCCCC2)CC1.[C-]#[O+].[C-]#[O+].[C-]#[O+].[C-]#[O+].[C-]#[O+].[C-]#[O+].[Fe].[Fe] (centres undefined)	-20.7%	-28.1%	-23.2%	-8.1%	2.2%	-24.4%
C/C=C(/C)C(=O)O[C@H]1CC[C@@]2(C)[C@@H]3CC[C@H]4[C@]5(O)C[C@H](O)[C@@]6(O)[C@@H](CN7C[C@@H](C)CC[C@H]7[C@@]6(C)O)[C@]5(O)C[C@@]42O[C@@]13O	27.1%	-15.9%	18%	0.35%	22.8%	30.6%
CC(=O)CCNC1(c2ccccc2)CCCCC1	3.6%	2.95%	-2.65%	-0.65%	-2.5%	-2.9%
COc1ccc2c(c1O)-c1cc(O)cc3c1C(C2)N(CCCl)CC3 (centres undefined)	63.4%	29.1%	64.6%	15.8%	-10.3%	48.7%
CCCCCCCCCCC[CH2][Hg][Cl]	8.6%	3.15%	12.4%	-18.6%	-3.45%	-3.1%
CC(CCl)N1CCCCCC1 (centres undefined)	-14.3%	-16.8%	8%	-20.8%	5.3%	-6.8%
COc1cccc(/C=N/[N-]C(=O)c2ccncc2)c1[O-].[Mn+2].[OH3+]	9.15%	12.5%	7.35%	9.95%	4.7%	20.6%
NNc1ccc([N+](=O)[O-])cc1	23.9%	26.3%	40.9%	-10.3%	54.9%	51.6%
S=P(C1CCCCC1)(C1CCCCC1)C(c1cccnc1)N1CCCC1 (centres undefined)	-6.85%	-9.1%	-6.3%	-5.85%	20.6%	14.1%
CCOP(=O)(OCC)SC#N	15.1%	-2.85%	-6.4%	6.5%	-1.05%	16.1%
NC(Cc1ccccc1)c1cccc2c1CCCC2 (centres undefined)	7.35%	-7.3%	-2.55%	-21.8%	24.4%	40.5%
CC(=O)C(CN1CCCCC1)C(c1ccccc1)c1c(O)c2ccccc2oc1=O (centres undefined)	6.8%	-9%	9.25%	26.2%	33%	9.55%
S=C(SP(SC(=S)N1CCCCC1)SC(=S)N1CCCCC1)N1CCCCC1	28.9%	-31.9%	47.5%	-10.2%	-2.2%	39.7%
Oc1ccccc1C=NC1CCCCC1.Oc1ccccc1C=NC1CCCCC1.[Ni+2]	38.6%	-9.25%	28.6%	-40.8%	-0.1%	-15.4%
CN1CCCC(O)(C(=O)c2ccccc2)C1 (centres undefined)	4.15%	-15.2%	0.7%	-16%	-9.35%	12.9%
CC12CCC(OC3OC(CO)C(O)C(O)C3O)C=C1CCC1C2CCC2(C)C(c3ccc(=O)oc3)CCC12 (centres undefined)	62.5%	60%	46.3%	35.2%	61.2%	45.6%
